In the library only some 2.4% were active in any assay of this set; here they are far more common.
D2 ag-1: human D2 receptor agonism in beta-arrestin assay; DiscoveRx PathHunter D2 beta-arrestin, luminescence, 90 min; 100% = 57 uM dopamine signal; hit rate 0.084% among 360,000; P14416; activation, % (test concentration not listed); in the data active = activation above about 40%; inconclusive = between about 15% and that limit
Target sequence (P14416 whole entry, looked up): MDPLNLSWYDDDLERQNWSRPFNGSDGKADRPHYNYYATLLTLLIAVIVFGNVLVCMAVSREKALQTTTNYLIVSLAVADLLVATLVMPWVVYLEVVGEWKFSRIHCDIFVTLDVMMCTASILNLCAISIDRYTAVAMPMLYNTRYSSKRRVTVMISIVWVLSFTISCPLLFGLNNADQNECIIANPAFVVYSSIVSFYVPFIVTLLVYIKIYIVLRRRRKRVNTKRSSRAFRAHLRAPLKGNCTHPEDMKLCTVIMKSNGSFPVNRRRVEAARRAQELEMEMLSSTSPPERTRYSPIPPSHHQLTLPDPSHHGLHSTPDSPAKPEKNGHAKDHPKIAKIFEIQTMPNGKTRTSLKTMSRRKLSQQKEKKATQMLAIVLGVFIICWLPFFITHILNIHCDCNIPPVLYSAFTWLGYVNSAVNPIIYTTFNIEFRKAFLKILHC
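DiscoveRx PathHunter D2 beta-arrestin cells (2,100/well) attached overnight, then compound-stimulated 90 min at 37 C in HBSS/10 mM HEPES/0.1% Tween-20 buffer; beta-galactosidase complementation read by luminescence after 1 h at ambient temperature. Dopamine 57 uM final (EC100) as control.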
D2 PAM-1: potentiates the human D2 dopamine receptor allosterically. DiscoveRx D2 beta-arrestin cells, luminescence, 90 min; 100% = 57 uM dopamine signal. potentiation, % (no concentration beside the values). hit rate 0.23% among 360,000. AID 624464; in the data active = potentiation above about 50%; inconclusive = mostly about 30% to 49%
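PathHunter D2 cells, attached overnight at 37 deg C, received compound in DMSO plus dopamine at EC20 (50 nM final) for 90 min at 37 deg C. Beta-arrestin recruitment was read as luminescence after 1 h with detection reagent at ambient temperature.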
D2 PAM-2: positive allosteric modulators of human D2 dopamine receptor | P14416 | HEK293 T-REx D2, calcium flux, EC20 dopamine potentiation | potentiation, % at 10 µM | hit rate 0.34% among 340,000 | AID 485347;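 active = potentiation over 3 SD above the plate norm, cut at about 30% in these data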; also: 0% is about no effect
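Using a no-wash calcium dye in inducible, force-coupled HEK293 Trex cells expressing D2, we tracked fluorescence each second for 180 s after compound, then for 180 s after EC20 dopamine to detect augmented signalling.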
D2 antagonist: antagonists of human D2 dopamine receptor. P14416. HEK293 TREx D2 cells, calcium flux, dopamine EC80. inhibition, % at 10 µM. hit rate 2% among 340,000. AID 485344; in the data active = inhibition above about 30%; inactive = below that, where a call was filed; also: 0% is about no effect
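Calcium mobilization kinetics were recorded at 1 s intervals in tetracycline-induced HEK293 T-REx D2 cells, first for 180 s after compound addition and then 180 s after EC80 dopamine.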
D2 ag-2: activates the human D2 dopamine receptor; P14416; HEK293 T-REx D2 cells, calcium flux agonist mode; activation, % at 2 µM; hit rate 0.53% among 340,000;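 active = activation over 3 SD above normal in the single-dose calcium agonist read, cut at about 30% in these data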; also: 0% is about no effect
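Calcium-flux readout, 1 cycle/sec over 180 s following compound pin transfer, in inducible HEK293 Trex D2 cells (force-coupled); dopamine controls included. Positive calcium responses during this window marked compounds as potential agonists.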
Starred values were filed as active, the others as inactive; ? = inconclusive; nt = not tested or not shown.

SMILES	D2 ag-1	D2 PAM-1	D2 PAM-2	D2 antagonist	D2 ag-2
CCOC(=O)c1ccccc1NC(=O)C1CC(=O)N(C2CCCCC2)C1 (centres undefined)	-3.9	-4.9	-21.7	41.4*	0.5
O=C(COc1cc2oc(=O)c3c(c2cc1Cl)CCC3)Nc1ccc(CN2CCOCC2)cc1	2.1	-0.9	30.4*	-6.5	0.1
OC(COc1cccc2ccccc12)CN1CCN(c2ccc(Cl)cc2)CC1 (centres undefined)	3.5	-12.0	-12.1	7.7	7.6
O=C1CCNc2cc3ccccc3cc21	14.9	55.4*	28.1	5.9	-0.5
O=C(CCS(=O)(=O)c1cccc2nonc12)NC1CCCCCC1	-0.7	-2.7	-0.4	-14.4	0.2
CCC(=O)N1CCc2cc(S(=O)(=O)CCC(=O)NCCc3ccccc3)ccc21	-1.5	-13.7	4.7	1.3	-1.9
CC(C)C(C(=O)Nc1ccccc1)N1C(=O)c2ccccc2C1=O (centres undefined)	-5.9	-2.2	-7.1	-9.0	-0.4
Cc1cc2c(cc1NC(=O)c1ccccc1C)n(C)c(=O)c(=O)n2C	nt	nt	-7.5	nt	1.1
COc1ccc(OC)c(S(=O)(=O)Nc2ccc(O)c3ccccc23)c1	?	88.6*	0.4	-15.3	-0.1
O=C(O)CCCC(=O)Nc1nc(-c2ccccc2)cs1	-3.2	-2.5	-8.7	-3.8	-1.0
COc1ccccc1N1CCN(CC(=O)c2c(C)n(C)c3ccccc23)CC1	-1.0	-31.3	-25.0	24.4	-0.5
COc1ccc(NC(=O)Cc2c(C(=O)O)n(C)c3ccccc23)cc1OC	-5.2	-1.0	31.8*	2.4	-0.2
O=C(CCn1cnnn1)Nc1ccc(F)cc1	-3.8	-2.1	-4.2	31.9*	2.2
Cc1ccc(C)c(Cn2nc(-c3cc(C)ccc3C)ccc2=O)c1	-0.6	-10.3	-3.0	35.3*	1.0
Cc1ccc(C)c(N2N=C(C(=O)O)CCC2=O)c1	1.4	-1.8	-8.2	5.6	0.3
COc1ccc(NC(=O)Cn2c(=O)oc3cc(S(=O)(=O)NC4CCCC4)ccc32)cc1OC	nt	nt	-11.4	nt	0.0
CC(=O)Nc1cc(C(=O)NCc2ccc(C)cc2)ccc1Sc1ccc(C)cc1	nt	nt	9.7	nt	0.9
CC1(C)CC(=O)C2=C(C1)N(c1ccc(F)cc1)C(=O)NC2(C(F)(F)F)C(F)(F)F	-1.4	8.3	-18.6	7.9	-0.6
CNC(=O)c1nn(-c2ccc(Cl)cc2)ccc1=O	-13.6	-21.4	3.1	33.4*	0.3
COc1ccc(CNC(=O)CCc2c(C)nn(-c3ccc(N4CCCC4)nn3)c2C)c(OC)c1	nt	nt	nt	nt	-0.9
O=C(Nc1cnn(Cc2c(Cl)cccc2Cl)c1)C(c1ccccc1)c1ccccc1	-0.8	1.3	32.9*	15.7	0.5
CCC12CN3CC(CC)(CN(C1)C3c1cc(Br)ccc1OC)C2=O (centres undefined)	nt	nt	19.5	nt	1.4
O=C(NCC(c1ccc(F)cc1)N1CCOCC1)c1nn(-c2ccccc2)c(=O)c2ccccc12 (centres undefined)	-4.9	-2.0	-32.5	69.8*	-0.4
O=C(Nc1ccc(Cl)cc1)N1CCC(c2nc(-c3ccccc3Cl)no2)CC1	3.1	-16.0	0.5	31.2*	0.3
Cc1cc(N2CCCCC2)nc(N)n1	-4.9	-7.2	-14.4	60.1*	68.9*
SMILES	D2 ag-1	D2 PAM-1	D2 PAM-2	D2 antagonist	D2 ag-2
CCOc1cc(CNc2ccc(O)cc2)ccc1OCc1ccc(Cl)cc1Cl	44.4*	96.5*	7.6	-14.4	-0.7
COc1ccc(CCn2c(N)cc(=O)[nH]c2=S)cc1OC	-3.1	-20.0	33.9*	-16.0	0.3
O=c1c2c([N+](=O)[O-])cc([N+](=O)[O-])cc2sn1-c1ccc(Br)cc1	10.7	60.6*	-1.9	7.0	0.6
CCCNC(=O)C1CCC(CNS(=O)(=O)c2ccc3c(c2)CC(C)N3C(C)=O)CC1 (centres undefined)	-1.6	-10.1	9.9	40.5*	2.5
Cc1cc(C)nc(NN2C(=O)/C(=C/c3ccc(O)cc3)SC2=S)n1	-7.4	-18.4	8.3	44.7*	8.9
COc1ccccc1S(=O)(=O)Cc1ccc(C(=O)NCc2ccc(Cl)cc2)o1	nt	nt	-0.3	nt	nt
Nc1nc2c(s1)CCc1c-2cnn1-c1ccccc1	40.5*	8.2	6.1	6.6	-1.8
CCN1CCN(c2nc3c(C)cccn3c(=O)c2/C=C(\C#N)S(=O)(=O)c2ccccc2)CC1	-0.1	-7.3	nt	37.3*	-0.2
CCCOc1cccc(C(=O)N(Cc2ccc(C)o2)C2CCS(=O)(=O)C2)c1 (centres undefined)	nt	nt	-8.8	nt	-0.2
COc1cccc(OC)c1OCCNCC1COc2ccccc2O1 (centres undefined)	0.9	-23.5	nt	nt	nt
CCNCCC(=O)N1c2ccccc2Sc2ccc(C(F)(F)F)cc21	-7.0	-17.2	-24.0	72.6*	9.2
O=C(COC(=O)CCN1C(=O)C2CC=CCC2C1=O)NCCc1ccc(F)cc1 (centres undefined)	-3.1	-5.2	-11.5	37.1*	0.3
Cc1onc(-c2c(Cl)cccc2Cl)c1C(=O)NCCCN1CCOCC1	-2.7	2.8	-22.2	43.5*	0.3
COc1ccccc1-c1cc(C(=O)N/N=C/c2cccs2)c2ccccc2n1	-0.5	-32.0	-23.0	72.4*	-0.6
O=C(NNC1=Nc2cccc3cccc1c23)c1ccc(Br)cc1	-0.1	-18.4	-22.8	83.4*	4.8
O=C(O)CCCC(=O)Nc1ccc(N2CCCC2)cc1	5.1	69.2*	1.0	-2.7	-0.1
COc1cc2c(C(=O)N(C)c3cc(Cl)ccc3OC)cn(CC(C)C)c(=O)c2cc1OC	nt	nt	-13.3	nt	0.7
CC1CC(C)(C)NC(=S)N1CCC(=O)NCCc1ccc(Cl)cc1 (centres undefined)	-3.4	-5.9	-8.8	34.7*	-2.4
Cc1c(C(=O)N2CCCCCC2)c(S(=O)(=O)N(Cc2ccccc2)C(C)(C)C)c(C)n1C	nt	nt	10.8	nt	0.5
CCc1ccc(-n2nc3ccc(NC(=O)COc4ccc(OC)cc4)cc3n2)cc1	nt	nt	-6.5	nt	1.6
O=C(Cc1cn2ccsc2n1)OCc1ccccc1	3.5	-5.3	-3.0	32.0*	0.4
CCN(CC)CC(O)CN1c2ccccc2Sc2ccccc21 (centres undefined)	7.0	-37.3	-22.0	-23.4	-0.7
Cn1c(=O)c2sccc2n2c(CCC(=O)Nc3ccc(F)cc3)nnc12	nt	nt	-9.6	nt	0.1
CCOC(=O)CNC(c1ccccc1)c1cc(Br)ccc1NC(=O)c1ccc(Cl)cc1 (centres undefined)	nt	nt	-4.8	nt	-0.2
CNC(=S)N1N=C(c2ccc(OC)cc2)CC1c1ccccc1Cl (centres undefined)	-1.8	0.7	7.4	33.5*	-0.1

Source: PubChem
